From PubChem BioAssay
CYP2C19 act: increases human CYP2C19 enzyme activity. recombinant CYP2C19, luciferin-H EGE luminescence; stronger effect = higher value; 0 = fully inhibited enzyme, 1 = untreated enzyme. activation factor at 5 µM. 96,000 tested, under 10 active. AID 1025;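 active = activation factor of at least 2 at 5 µM in the primary screen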
CYP2C19 inhib: human CYP2C19 inhibition | P33261 | CYP2C19 Supersomes, luciferin-H EGE luminescence, 30 min | inhibition, % at 5 µM | actives 21% (n = 96,000);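 active = CYP2C19 inhibition above a set limit at 5 µM in the primary screen, cut at about 50% in these data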
CYP2C9 inh: blocks human cytochrome P450 2C9 | CYP2C9 Supersomes, luciferin-H conversion, luminescence | AID 777 | P11712 | actives 20% (n = 96,000) | inhibition, % at 5 µM;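 active = blocking of liver enzyme CYP2C9 beyond about 50% at 5 µM, limit read from the data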
Target sequence (P11712 whole entry, looked up): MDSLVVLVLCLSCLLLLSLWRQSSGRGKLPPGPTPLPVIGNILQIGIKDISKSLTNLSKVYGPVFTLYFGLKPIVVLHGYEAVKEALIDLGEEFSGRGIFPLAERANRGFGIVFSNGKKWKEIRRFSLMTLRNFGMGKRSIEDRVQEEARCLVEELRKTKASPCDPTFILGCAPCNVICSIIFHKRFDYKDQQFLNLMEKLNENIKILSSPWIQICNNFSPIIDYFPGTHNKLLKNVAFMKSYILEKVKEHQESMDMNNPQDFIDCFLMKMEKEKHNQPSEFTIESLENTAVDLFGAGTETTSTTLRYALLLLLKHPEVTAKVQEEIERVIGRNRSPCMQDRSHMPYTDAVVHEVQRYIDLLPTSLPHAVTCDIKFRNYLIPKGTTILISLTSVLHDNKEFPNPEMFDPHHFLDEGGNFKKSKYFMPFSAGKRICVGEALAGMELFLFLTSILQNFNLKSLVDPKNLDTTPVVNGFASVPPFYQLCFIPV
CYP2C9 activ: increases human cytochrome P450 2C9 activity | recombinant CYP2C9, luciferin-H conversion, luminescence; stronger effect = higher value; factor 1 = untreated enzyme, 0 = blocked | activation factor at 5 µM | actives 1.4% (n = 96,000) | AID 1024;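 active = activation factor of 2 or more for CYP2C9 at a 5 µM dose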
Cav32 inh: blocks human Cav3.2 T-type calcium channel; O95180; Cav3.2-expressing cells, Fluo-4 calcium fluorescence FDSS; stronger effect = lower value; B-score at 10 µM; actives 4% (n = 100,000); AID 449739;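 active = single-dose well whose peak fluorescence ratio is a statistical outlier from its plate by either plate-standardised score or position-corrected B-score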
Large screens that a line does not name were inactive. Shown are actives, neighbours in structure and some others; about 27% of the full set was active somewhere.

O=C(O)c1cccc(COc2ccc(CO)cc2Cl)c1	CYP2C19 inhib 99.0, CYP2C9 inh 93.5
O=C(CCCOc1ccc(Cl)cc1Cl)N1CCN(c2ccccn2)CC1	CYP2C19 inhib 75.8
O=C(NNC(=S)NC(=O)c1ccccc1[N+](=O)[O-])c1ccccc1	none (no result: CYP2C19 act, CYP2C19 inhib, CYP2C9 inh, CYP2C9 activ)
O=C(COc1ccc(S(=O)(=O)N2CCCC2)cc1Cl)Nc1ccc2c(c1)OCO2	none
Cc1nc(CSc2nnc3scc(-c4ccc(Cl)cc4)n23)cs1	CYP2C19 inhib 60.5
O=C(C1CCC(CNS(=O)(=O)c2cccc3cccnc23)CC1)N1CCc2ccccc21 (centres undefined)	CYP2C19 inhib 80
Cc1cc(C)c2oc(-c3ccc(Cl)c(NC(=O)c4ccc(C#N)cc4F)c3)nc2c1	none (no result: Cav32 inh)
CCOC(=O)C[C@H]1c2cc(F)ccc2S(=O)(=O)N1C1CCCC1	none (no result: CYP2C19 act, CYP2C19 inhib, CYP2C9 inh, CYP2C9 activ)
CCN1CCCC1CNC(=O)c1cc2c(C)nc3ccccc3c2o1 (centres undefined)	none
O=C(CCCCCNc1nc(=S)[nH]c2ccccc12)N1CCN(c2ccccn2)CC1	CYP2C19 inhib 57.0, CYP2C9 inh 62.1
O=C(Nc1cccc(C(F)(F)F)c1)C1CCCCC1	CYP2C19 inhib 87, CYP2C9 inh 69
CCCC(c1nnnn1CS(=O)(=O)c1ccc(C)cc1)N1CCN(c2ccccc2)CC1 (centres undefined)	CYP2C9 inh 61.6
COc1ccc(C(=O)c2c(C(F)(F)F)oc3c2C(=O)c2ccccc2C3=O)cc1OC	CYP2C19 inhib 67
Cc1ccc(OCCSc2nnc(-c3cccs3)n2C)cc1	none (no result: CYP2C19 act, CYP2C19 inhib, CYP2C9 inh, CYP2C9 activ)
c1ccc2[nH]c(CN3CCCCCC3)nc2c1	CYP2C19 inhib 64
Cc1ccc(CNc2ccc(N3CCOCC3)c(C(=O)O)c2)s1	none
CCN(CC)C(=O)CC(c1ccc(F)cc1)c1ccco1 (centres undefined)	CYP2C19 inhib 62.1
CCNC(=O)NC(=O)CSc1nc2ccccc2n1CCOC	CYP2C9 inh 61
Cc1ccc2oc(C(=O)NCc3ccc4c(c3)OCO4)c(C)c2c1	none (no result: Cav32 inh)
Cc1nc2nc(-c3ccc(Cl)cc3)cn2nc1C	CYP2C19 inhib 55.6 (no result: Cav32 inh)
CCCCOc1ccccc1NC(=O)c1ccco1	CYP2C19 inhib 52, Cav32 inh -4.5
CC1=C(C#N)C(=O)OC(C)(C)C1	none
CC(=O)NC(C1C(=O)CC(C)(C)CC1=O)(C(F)(F)F)C(F)(F)F	none
CCCCOc1ccc(C(=O)N2CC(C)OC(C)C2)cc1 (centres undefined)	none
Cc1nnc2c(NC(C)C)nc3ccccc3n12	none
CN(C)c1ccc(C(=S)N2CCOCC2)cc1Br	CYP2C9 activ 2.4
O=S(=O)(c1ccc2ccccc2c1)N(CC(O)CN1CCOCC1)c1ccccc1 (centres undefined)	none
CCC(=O)N(Cc1cc(=O)[nH]c2ccccc12)C1CCCCC1	none
Cc1c(C=O)c(C=O)c(C)n1Cc1ccccc1	CYP2C19 inhib 62
Cc1cccc(-c2noc(Cc3ccccc3)n2)c1	none
CC(C)c1nnc(NC(=O)c2cnccn2)s1	none
Cc1ccc(S(=O)(=O)N2CCCN(S(=O)(=O)c3ccc(C)c(C)c3)CC2)cc1C	none (no result: Cav32 inh)
COc1ccc2cc3cc(C(=O)NCCN4CCN(c5ccccc5F)CC4)oc3nc2c1	none
CCC1CCCCN1Cc1ccc(OC)c(C)c1C (centres undefined)	none
COc1ccccc1CNc1ncnc2c1nnn2Cc1ccccc1	CYP2C19 inhib 54.7
Cc1ccccc1CN1[C@@H](C(C)C)COCCS1(=O)=O	none (no result: CYP2C19 act, CYP2C19 inhib, CYP2C9 inh, CYP2C9 activ)
CC(C)C(NC(=O)C1CCCCC1)C(=O)NC1CCN(Cc2ccccc2)CC1 (centres undefined)	none
CCOC(=O)c1c(NC(=O)c2nn(CC)cc2Br)c(C#N)cn1-c1ccccc1	CYP2C19 inhib 75.4
O=C(c1ccc(CN2CCOCC2)cc1)N1CCN(c2cccc(Cl)c2)CC1	none
Cc1ccc(C)c(CSc2nnc(CCN)o2)c1	CYP2C19 inhib 90.1, CYP2C9 inh 74.5
